PubChem BioAssay (NCI)
About 83,000 compounds went through this panel and 20% of them were active in at least one assay; those are over-represented in the sample as a whole.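 Single-concentration screen, 48 h exposure, 96-well plates. Endpoint: percent growth. Below 10 = active.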 The source made the active and inactive calls.

test system: LOX IMVI melanoma; experiment: NCI-60 one-dose screen, 48 h (100 = growth as untreated, 0 = no growth, -100 = all killed); conditions: 10 µM unless noted

| Structure (SMILES) | growth |
| --- | --- |
| CNc1sc(S(=O)(=O)NC)nc1S(=O)(=O)c1ccc(C)cc1 | 96.1% (inactive) |
| COc1cccc(N2CCN(C3=C(Cl)C(=O)c4ncccc4C3=O)CC2)c1 | 28.6% (inactive) |
| O=C1[C@@H]2Cc3c([nH]c4ccccc34)[C@@H](c3ccc(Cl)cc3)N2C(=O)CN1C1CCN(Cc2ccccc2)CC1 | -15% (active) |
| CC(=O)OCCCCN1C=C/C(=C\C(=O)n2ccc3ccccc32)c2ccccc21 | 99.9% (inactive) |
| CN1CCN(c2ccc(Nc3nc(NCCNS(=O)(=O)c4ccc5ccccc5c4)c4sccc4n3)cc2)CC1 | -77.3% (active) |
| CC1=C(C)C(=O)C(Nc2ccc3c(c2)OCCO3)=C(Br)C1=O | 20.3% (inactive) |
| C=C(C)[C@@H]1CC[C@]2(C(=O)NC3CCCCC3)CC[C@]3(C)[C@H](CC[C@@H]4[C@@]5(C)CC[C@H](N)C(C)(C)[C@@H]5CC[C@]43C)[C@@H]12 | -75.1% (active) |
| CCOC(=O)c1c(NC(=O)c2ccc(C(F)(F)F)cc2)sc2c3c(ccc12)OCN(C)C3 | -95.1% (active) |
| C#CCN(C)CCCOc1ccc(NCc2ccc(/C=C/C(=O)NO)cc2)cc1Cl | -69.5% (active) |
| COc1cc(/C=N\NC(=O)c2ccc3nc(-c4ccc(Br)cc4)[nH]c3c2)cc(OC)c1OC | 35.2% (inactive) |
| C=C1CCc2nc(SCC(=O)O)ccc2N1 | 96.9% (inactive) |
| CN1CCC[C@]2(C)[C@H]3CC[C@@H]4[C@@H]5[C@H]6OC[C@@]5(CCC6(C)C)CC[C@@]4(C)[C@]3(C)CC[C@H]2C1(C)C | -74.5% (active) |
| C=C(C=O)[C@@H]1CC[C@]2(C(=O)O)CC[C@]3(C)C(CC[C@@H]4[C@@](C)(CCC#N)[C@H](C(=C)C=O)CC[C@]43C)[C@@H]12 (stereo partly drawn) | -81.7% (active) |
| NCCNC(=O)c1cccc(COc2ccccc2NC(=O)c2cc(Cl)c(Cl)[nH]2)c1 | 81.5% (inactive) |
| COc1ccc(C2c3[nH]c4ccc(Cl)cc4c3CCN2c2oc(CO)nc2C#N)cc1 (stereo not drawn) | 24.2% (inactive) |
| CN(C)c1ccc(-c2cc(-c3c[nH]c4ccccc34)nc(N)c2C#N)cc1 | 11.3% (inactive) |
| COc1ccccc1/C=C1\Oc2ccc(O)c(O)c2C1=O | 83.5% (inactive) |

| Structure (SMILES) | growth |
| --- | --- |
| CCCCCc1ccc(S(=O)(=O)Nc2cc(-c3csc(N)n3)ccc2OC)cc1 | 107% (inactive) |
| O=C(O)c1ccc(-n2c(=O)n(-c3cccc(C(F)(F)F)c3)c(=O)c3cc(-c4ccc(F)cc4F)ccc32)cc1 | 5.95% (active) |
| Nn1c(=O)n(-c2cccc(C(F)(F)F)c2)c(=O)c2cc(-c3ccc(F)cc3F)ccc21 | 0.654% (active) |
| CCCCN1C(=O)/C(=c2\sc3n(c2=O)C2C(NN=3)N(CC)C(=O)N2CC)c2cc(C)ccc21 (stereo not drawn) | 78.8% (inactive) |
| CC(C)[C@H]1c2[nH]c3ccccc3c2C[C@H]2C(=O)N(CCCCCCC(=O)NO)CC(=O)N12 | 72.7% (inactive) |
| O=C(N/N=C\c1ccc(F)cc1)c1ccc2nc(-c3ccc(Br)cc3)[nH]c2c1 | -12.3% (active) |
| NC1[C@H]2CN(c3cnc(C(=O)Nc4cc(F)cc5cccnc45)cn3)C[C@@H]12 (stereo partly drawn) | 71.5% (inactive) |
| Cc1ccsc1[C@H]1c2[nH]c3ccccc3c2C[C@H]2C(=O)N(CCCCCCC(=O)NO)CC(=O)N12 | -71.9% (active) |
| CC(=O)N(O)CCCCCNC(=O)CCC(=O)N(O)CCCCCNC(=O)CCC(=O)N(O)CCCCCN(CCCCCCCCCC[P+](c1ccccc1)(c1ccccc1)c1ccccc1)CCCCCCCCCC[P+](c1ccccc1)(c1ccccc1)c1ccccc1 | -15% (active) |
| O=c1nc(Nc2ccc([N+](=O)[O-])cc2O)sc2ccccc12 | 41.2% (inactive) |
| Cc1cc2nc(C(Cl)Cl)nc(-c3ccc(S(=O)(=O)N(C)C)cc3)n2n1 | 17.7% (inactive) |
| C/C(CC1(O)C(=O)Nc2ccccc21)=N\O (stereo not drawn) | 90.4% (inactive) |
| C[C@]12CC[C@H]3[C@@H](CC=C4C[C@@H](O)CC[C@@]43C)[C@@H]1CC[C@@H]2[C@](C)(O)CCc1cccnc1 | 75.9% (inactive) |
| O=C(CSc1nnc(-c2cccs2)n1-c1ccccc1)Nc1ccccc1F | 78.9% (inactive) |
| CC(=C(c1ccc(OCCCN(C)C)cc1)c1ccc(OCCCN(C)C)cc1)c1ccc(Cl)cc1 | 76.6% (inactive) |
| O=C(CSc1nc2ccccc2c(=O)n1-c1ccc(Cl)c(Cl)c1)Nc1ccc(S(=O)(=O)Nc2ccc(Cl)nn2)cc1 | 97.4% (inactive) |
